In all, about 330,000 compounds went through this assay and about 7,300 (2.2%) were called active. The sample holds actives, similar compounds and a random draw of the others, so the mix is not that of the screen.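 How the source made its calls: active means inhibition of at least 40%; inactive means the rest.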
assay: growth inhibitors of tim10-1 mutant yeast, primary screen, luminescence, uHTS (AID 463190);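 further: mutant grown at 25 °C; 0% = DMSO wells with yeast and 100% = wells holding no yeast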; details: S. cerevisiae tim10-1 ts strain growth, BacTiter-Glo, 24 h; at 20 µM; hits give high values

inhibition, active:
COC(=O)c1cc(S(=O)(=O)N2CCN(c3cc(C)ccc3C)CC2)c[nH]1 41.6%
O=C(CCc1ccccc1)Nc1ncc([N+](=O)[O-])s1 45.9%
CCCCNC(=S)N/N=C1\CCCCc2ccccc21 47.7%
O=C(/C=C/c1ccc(Cl)c([N+](=O)[O-])c1)c1ccc(O)cc1 41.3%
O=S(=O)(Nc1ccc(O)c2ccccc12)c1ccc(OC(F)(F)F)cc1 42.5%
CCOc1ccc(C(c2c(C)[nH][nH]c2=O)c2c(C)[nH][nH]c2=O)cc1OCC 45.9%
Brc1ccc(C2=CC(c3ccco3)n3ncnc3N2)cc1 (configuration not stated) 48.2%
O=C(ON=C1CCN(S(=O)(=O)c2ccccc2)CC1)c1ccc(Cl)cc1 65.8%
CCSC1=C(C#N)C(=O)n2c1cc1c2CCCC1 58.8%
COc1ccc2c(c1)cc1n2CCN=C1NN 43.7%
COc1ccc(C(=O)/C=C/c2ccc(-c3ccccc3)cc2)cc1CSCC(=O)O 41.5%
COc1ccc(-n2cc(-c3ccccc3)c3c(=S)nc[nH]c32)cc1 40.1%
CCOC(=O)c1ccc(N2C(=O)CC(N3CCC(C(=O)OCC)CC3)C2=O)cc1 (configuration not stated) 43.8%
O=C(Nc1cccc(Cl)c1)c1cncn1-c1ccc(F)cc1 41.7%
COc1ccccc1CNC(=O)c1ccc(SC)cc1OC 41.4%
Cc1cc(N=Nc2ccc3ccccc3c2)ccc1O 57.7%

inhibition, inactive:
CN1C(=O)C2(OCCCO2)c2cc(Cl)ccc21 -14.9%
CCOC(=O)c1c(Cc2ccc(Cl)cc2)c[nH]c1C 29.9%
CC(=O)c1cccc(NC(=O)C2CCCN(S(=O)(=O)c3cccc4nonc34)C2)c1 (configuration not stated) -2.16%
O=C(O)COc1ccc(-c2nccc(-c3cccs3)n2)cc1 10.2%
N#CCc1ccc(OC(=O)c2cccnc2)cc1 19.6%
CCOc1ccc(C(C)C)cc1S(=O)(=O)n1nc(C)cc1C 36.6%
O=C(CN1CCN(c2ccccc2)CC1)Nc1ccc(F)cc1 -0.126%
C/C(Cn1nnc2ccccc21)=N\OC(=O)c1cc(F)c(F)cc1Cl 37.4%
Cc1c(NC(=O)Nc2ccccc2Cl)sc(=S)n1C 12%
Cc1cc(NC(=O)CCS(=O)(=O)c2ccc(F)cc2)no1 -5.29%
COc1ccccc1OCCC(=O)OCC(=O)NC(=O)NC(C)(C)C 17.9%
COCC1CCN(C(=O)C2CCC(=O)N(CC3CCCCC3)C2)CC1 (configuration not stated) -9.11%
Cc1cn(COC/C=C/c2ccccc2)c(=O)[nH]c1=O 7.72%
COc1ccc(-c2cc(=O)oc3cc(OCC(=O)N[C@@H](Cc4c[nH]c5ccccc45)C(=O)O)ccc23)cc1 16.2%
COc1ccc(S(=O)(=O)NCc2cccnc2)cc1NC(=O)c1ccc(C)cc1 8.35%
O=C(COc1ccc(Cl)cc1)NC(=S)Nc1ccccc1N1CCOCC1 4.3%
C=CCNC(=O)c1ccccc1SCc1c(C)noc1C 18%
O=C1c2ccccc2C(=O)c2c1cccc2N1CCN(C/C=C/c2ccccc2)CC1 23.3%
CC(C)(Oc1ccc(C2CC2(Cl)Cl)cc1)C(=O)O (configuration not stated) 9.95%
CCOc1ccccc1-n1c(SCC(=O)NCc2ccco2)nnc1-c1ccncc1 8.51%
CN(C)c1ccc(/C=C/C(=O)c2ccc(C(C)(C)C)cc2)cc1[N+](=O)[O-] 27.1%
CCc1nnc(NC(=O)CSc2nnc(-c3ccncc3)n2Cc2ccccc2)s1 10.1%
COc1ccc(C2C(C(=O)Nc3ccccc3OC)=C(C)Nc3nnnn32)c(OC)c1 (configuration not stated) 0.795%
CCN(CC)CCN(C(=O)c1cc(Cl)sc1Cl)c1nc2cc3c(cc2s1)OCO3 36.6%
O=C(CCC1CCCCC1)Nc1cc(C(F)(F)F)ccc1N1CCOCC1 27.5%
CCOc1ccc(NC(=O)CN(C)C(=O)c2c(C)noc2C)cc1OCC -5.08%
NS(=O)(=O)c1ccc(CCNC(=O)c2nc(CS(=O)(=O)c3ccc(Cl)cc3)no2)cc1 -1.2%
Cc1ccc(CNC(=O)C2(C(F)(F)F)C/C(=C\Cc3ccccc3)CCCO2)o1 (configuration not stated) 29.8%
CCC(=O)Nc1cccc(C2=NOC3(C2)C[C@@H](C(N)=O)N(C(=O)c2cc([N+](=O)[O-])cc([N+](=O)[O-])c2C)C3)c1 (some centres not stated) 9.39%
COc1ccc(C(=O)Nc2cc(C)c(NC(=O)c3ccccc3OC)cn2)cc1 -34.5%
COc1ccc(C(=O)c2c3ccc([N+](=O)[O-])cc3[n+]([O-])n2CCCN)cc1 1.86%
CCN(C(=O)COC(=O)c1ccccc1O)c1cccc2ccccc12 24.2%
O=C(NNC(=S)NC(=O)c1cn(-c2ccccc2)nc1-c1ccccc1)c1ccncc1 13.6%
Cc1onc(C(=O)NCc2ccc(F)cc2)c1[N+](=O)[O-] 5.1%
Cc1cc2ccccn2c1C(=O)c1cccc(F)c1 -8.04%
CCOc1ccccc1Nc1nnc(SCC(=O)Nc2cc(C)on2)s1 14.3%
CC(C)Cc1nnc(NC(=O)CN2C(=O)NC3(CCCCC3)C2=O)s1 -6.92%
S=C(NCCc1ccccc1)Nc1ccccc1 19.1%
Cc1cccc(NC(=O)c2nc(S(=O)(=O)Cc3ccccc3)ncc2Cl)c1 23.9%
Cc1ccc(C(=O)O)cc1S(=O)(=O)NCC1CCCO1 (configuration not stated) -1.57%
Cc1cccc(C(=O)N2CCc3c([nH]c4ccccc34)C2CC(C)C)n1 (configuration not stated) 10.6%
COc1ccc2oc(C(=O)OCC(=O)N(CC(C)C)c3c(N)n(Cc4ccccc4)c(=O)[nH]c3=O)c(C)c2c1 -2.22%
Cc1cc(CNCc2c(C(=O)N(C)Cc3ccccc3)nc3ccccn23)nn1C 10.5%
CC(=O)c1cccc(OCC(=O)OCC(=O)Nc2cc(S(=O)(=O)N3CCCCC3)ccc2C)c1 1.6%
Cc1cccnc1NC(=O)c1cccc(S(=O)(=O)N2CCN(c3ccc(F)cc3)CC2)c1 23.8%
C/C(CC(=O)Nc1cccc(F)c1)=N\NC(=O)C(=O)NC1CCCCC1 15.5%
S=c1[nH]nc(COc2ccccc2)n1-c1ccccc1 21.4%
COC(=O)c1ccc(CNC(=O)C2CCC(=O)N(Cc3cccc(F)c3)C2)cc1 (configuration not stated) -22.8%
CCCNC(=O)c1ccc(N2CCC3(CC2)CC(c2ccc(Cl)cc2)=NO3)c([N+](=O)[O-])c1 7.65%
CCNC(=S)N1CCN(CCN=CC2=C(O)CC(C)(C)CC2=O)CC1 -11.3%
CC(Nc1ccccc1)c1cccnc1 (configuration not stated) -3.38%
CCOc1ccc2oc(C(=O)N(CC)CC(=O)Nc3ccc(NC(C)=O)cc3)c(C)c2c1 16.8%
Cc1ccc(NC(=S)N/N=C2/CCCc3c(C)cc(C)cc32)cc1 9.99%
CC(=O)NC(Cc1ccccc1)C(=O)NC1CCN(c2ncccc2[N+](=O)[O-])CC1 (configuration not stated) 10.4%
CCOc1ccc(-n2c(SCC(=O)NC3CCS(=O)(=O)C3)nnc2-c2cccnc2)cc1 (configuration not stated) 7.61%
C/C=C/C=C/C(=O)OCC(=O)Nc1ccc(Cl)cc1 15.8%
O=C1CC(c2cccc(Cl)c2)CC(O)=C1C=Nc1ccccc1 (configuration not stated) 21.6%
O=C(Nc1ccccc1N1CCOCC1)c1ccncc1 -6.96%
C[C@H](CO)N1C[C@H](C)[C@@H](CN(C)S(=O)(=O)c2ccc(F)cc2)Oc2c(NC(=O)Nc3ccccc3)cccc2C1=O -4.64%
O=C(CSc1nccn1-c1cccc(F)c1)NC1CCCC1 -5.65%
CCCc1cc(=O)[nH]c(SCc2cc(=O)oc3c(C)c(C)ccc23)n1 10.3%
O=C(O)C(c1ccccc1)C1(O)CCCCC1 (configuration not stated) 2.11%
Cc1ccc(-n2[nH]c(C)c(/C=N/NC(=O)c3cccc([N+](=O)[O-])c3)c2=O)cc1C 6.18%
CN(CC(=O)Nc1ccc(F)cc1)C(=O)c1ccc(-c2ccc(Cl)cc2)o1 21.8%
CN(C)CCCN(C(=O)c1ccc(S(=O)(=O)N2CCCCCC2)cc1)c1nc2cc3c(cc2s1)OCCO3 27.4%
COc1ccccc1-c1cnn2c(N3CCOCC3)cc(C)nc12 4.69%
CCOC(=O)c1nnn(-c2nonc2-n2cccc2)c1CN1CCC(C(=O)OCC)CC1 31.9%
Cc1ccc2cc(C#N)c(NCCNC(=S)NCCCN3CCOCC3)nc2c1 -0.527%
CCOc1ccc(-c2cc(C(=O)N/N=C/c3ccc(O)cc3)c3ccccc3n2)cc1 6.2%
Cc1cc(-c2ccc(S(=O)(=O)N3CCN(c4cccc(C(F)(F)F)c4)CC3)s2)on1 -2.35%
CCC1(CC)Cc2ccccc2-c2nc3ccccc3c(=O)n21 16.4%
COc1ccc2[nH]c(C(=O)N/N=C/c3cc(OC)c(OC)c(OC)c3)cc2c1 20.1%
Cc1ccc(C(C)C)cc1OCC(=O)Nc1ccccc1N1CCCC1 -15.9%
O=C(Nc1ccc(-n2cccn2)cc1)C1CCN(Cc2ccsc2)CC1 -13.1%
O=C(CN1CCN(c2ccc(F)cc2)CC1)Nc1ccccc1 11.6%
Cc1ccc(-c2cn3cc([N+](=O)[O-])ccc3n2)cc1 -1.69%
